Laboratory results published in PubChem BioAssay AID1530 (NMMLSC, 2009).
Among all 290,000 compounds or so, about 1,000 (0.34%) were called active. Rule as the data show it: active = percent response above about 24% (passing the limit was not always enough); inactive = the rest. The full list was thinned out, with actives kept by preference.

system: MEKK2 (MAP3K2) mutant PB1 domain binding to MEK5, human; assay: MEK5 binding signal on mutant MEKK2 PB1, primary screen, biochemical, multiplex bead flow cytometry, Alexa488-MEK5 (AID 1530); details: at 10 µM, active compounds read high

Percent response, inactive:
CC(NS(=O)(=O)c1ccc(Br)cc1)C(=O)NCC1CCCO1 (centres undefined) 4%, Cc1ccc2nc(-c3ccc(NC(=O)CN(C)S(=O)(=O)c4ccccc4)cc3)sc2c1 -5%, CC(C)CC(=O)N1CCN(Cc2cccc(Cl)c2)CC1 9%, Cc1cccc(NC(=O)c2cccc(C(F)(F)F)c2)c1 -2%, Clc1ccc2nc(CSc3ccccc3)cn2c1 2%, Cc1ccc(N(CC(=O)NC2CCCCC2)C(=O)CCCC(=O)Nc2ccccn2)c(C)c1 1%, Cc1cccc(NC(=O)Cc2ccc(Br)cc2)n1 4%, CCSc1nc2sc3c(c2c(=O)n1-c1ccc(C)cc1)CCN(C)C3 3%, Cc1ccc(C)c(OCCC(=O)OCC(=O)N2CCN(c3ccccc3)CC2)c1 -5%, Nc1nc(-c2sc3nc4c(cc3c2N)CCCC4)nc(N2CCOCC2)n1 -8%, Cc1ccc(NC(=O)COC(=O)C2C3CC4OC(=O)C2C4C3)cc1Cl (centres undefined) 5%, O=C(NCCN1CCOCC1)c1ccc(/C=C2\Sc3ccccc3N(Cc3ccc(F)cc3)C2=O)cc1 19%, Cc1ccc(NC(=S)N(CCCN2CCC(C)CC2)Cc2ccco2)cc1 -2%, CCOc1cc(CN2CCN(C(=O)CC(C)C)CC2)ccc1OC 2%, CN1CCN(/N=C/c2ccc(-c3ccc([N+](=O)[O-])cc3)o2)CC1 -2%, O=C(NC(Cc1ccc(O)cc1)C(=O)O)/C(=C/c1ccccc1)NC(=O)c1ccccc1 (centres undefined) 4%, O=C1N[C@@H](Cc2ccccc2)C(=O)N2[C@@H]3N(S(=O)(=O)c4ccc(F)cc4)c4ccccc4[C@]3(Br)C[C@@H]12 2%, O=C(CCCN1C(=O)/C(=C/c2ccco2)SC1=S)Nc1ccccc1 0%, CCOc1ccccc1NC(=O)Cn1ncc2ccc([N+](=O)[O-])cc21 3%

Percent response, active:
CC(C)CC(=O)N1CCN(Cc2ccccc2Br)CC1 24%, CCOc1ccc(S(=O)(=O)NCCCn2ccnc2)cc1NC(C)=O 25%, CN1CCN(/N=C/c2ccc(C#N)cc2)CC1 134%, O=C(Nc1cccnc1)c1cc(Cl)ccc1Cl 28%, OCCNc1nc(Nc2ccc(Cl)c(Cl)c2)nc2ccccc12 31%
